Compound activity (PubChem)
Shown are actives, neighbours in structure and some others; about 2.9% of the full set was active somewhere.
PvdQ acylase: P. aeruginosa PvdQ acylase inhibition; purified PvdQ acylase, fluorescence plate reader; inhibition, % at 10 µM; 340,000 compounds, 0.063% hits; AID 488965; in the data active = inhibition above about 30%, passing the limit was not always enough; inconclusive = no clear call, values can overlap the other calls
MITF act: increases MITF-driven TRPM1 promoter luciferase signal; 300,000 compounds, 0.75% hits; SK-MEL-5 TRPM1-promoter luciferase, 24 h; % of positive control, neutral wells = 0; AID 588334; activation, % at 12.5 µM;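 active = mean activation of at least 80% with every replicate also reaching 80%; inconclusive = mean reaches 80% but some replicate falls short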
Wnt act: activates Wnt/beta-catenin signaling in a reporter cell assay | activation, % at 9.35 µM | activator, plate reader | 300,000 compounds, 1.2% hits; in the data active = activation above about 30%, passing the limit was not always enough; inconclusive = no clear call, values can overlap the other calls
esBAF inh: blocks esBAF chromatin remodeling in mouse ES cells; reporter increase, % at 12.5 µM; 350,000 compounds, 2% hits; Bmi1-luciferase knock-in reporter, 24 h; 100% = twice the neutral-well signal; in the data active = activation above about 40%; inconclusive = no clear call, values can overlap the other calls;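 also: a rise in the Bmi1 reporter signal indicates esBAF inhibition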
Glyco luc inh: blocks N-linked glycosylation in D54 reporter cells; D54 ERlucT glycosylation luciferase reporter, 24 h; percent of 100 nM tunicamycin response; reporter increase, % at 12.5 µM; 360,000 compounds, 0.23% hits; AID 588692;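 active = mean luciferase reporter signal, scaled so untreated is 0 and the glycosylation-blocking control 100, at or above a set limit in every replicate; inconclusive = mean reaches the limit but not every replicate does; inactive = mean below the limit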;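 also: luciferase carries N-glycosylation sites so blocking glycosylation raises the light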
Vif imaging: inhibitors of HIV Vif; HEK293T cells, Vif self-association by quenched fluorescence, imaging, 24 h; inhibition, % at 7.49 µM; 340,000 compounds, 0.35% hits; AID 602346; in the data active = inhibition above about 50%, passing the limit was not always enough; inconclusive = no clear call, values can overlap the other calls; inactive = below about 31%
Each line names hits and unclear results; the compound was inactive in the other large screens; ! = a repeat was not active.

COc1ccc(NC(=O)Nc2ccc3c(c2)[C@@H]2C[C@H](CC(=O)NCc4ccc5c(c4)OCO5)O[C@@H](CO)[C@@H]2O3)cc1	none (no result: PvdQ acylase, MITF act, Wnt act, Glyco luc inh, Vif imaging)
COc1cccc(C(=O)Nc2ccc3c(c2)OC[C@@H](C)N(C)C[C@H](C)[C@H](OC)CN(C)C3=O)c1	none (no result: PvdQ acylase, MITF act, Wnt act, Glyco luc inh, Vif imaging)
O=C(Oc1ccc(-c2cnc3ccccc3n2)cc1)c1ccco1	MITF act inconclusive, Wnt act 68.6
CN(C)S(=O)(=O)c1ccc(N2CCCC2)c(C(=O)Nc2nc3ccccc3s2)c1	Glyco luc inh 90 (no result: esBAF inh)
Cc1cccc(NC(=O)c2n[nH]c([N+](=O)[O-])c2Br)c1C	Wnt act 44.5
CCNC(=O)O/N=C(\C)c1sc(-c2ccc(Cl)cc2)nc1C	esBAF inh 43.0 (no result: MITF act)
O=C(Nc1ccon1)c1ccc(OC2CCCC2)cc1	MITF act inconclusive, Wnt act 46.2 (no result: esBAF inh)
CSc1nc2sc3c(c2c(=O)[nH]1)CCC(C)C3 (stereo not drawn)	esBAF inh 62 (no result: Wnt act)
CN1CCN(c2ccc(NC(=O)COc3ccccc3[N+](=O)[O-])cc2)CC1	none (no result: esBAF inh)
CCNC(=O)[C@@H]1[C@@H](CO)[C@@H]2Cn3c(ccc(C4=CCCCC4)c3=O)[C@H]1N2Cc1cocn1	none (no result: PvdQ acylase, MITF act, Wnt act, Glyco luc inh, Vif imaging)
CCCC(=O)NC1=C(Cl)C(=O)c2ccccc2C1=O	Vif imaging 98 (no result: esBAF inh)
Cc1cc(/C=C(\C#N)C(=O)NCc2cccs2)c(C)n1-c1ccccc1F	Wnt act 51.7
Cc1[nH]c2ccccc2c1C1(O)C(=O)N(C(C)C)c2ccccc21 (stereo not drawn)	Vif imaging 57 (no result: MITF act)
C[C@H](CO)N1C[C@H](C)[C@@H](CN(C)C)Oc2c(NC(=O)Nc3ccc4c(c3)OCO4)cccc2C1=O	none (no result: PvdQ acylase, MITF act, Wnt act, Glyco luc inh, Vif imaging)
CCC(=O)N[C@H]1CC[C@H](CC(=O)NCc2ccccc2OC)O[C@H]1CO	none (no result: PvdQ acylase, MITF act, Wnt act, Glyco luc inh, Vif imaging)
Cc1cccc(Nc2cc(=O)[nH]c(=O)[nH]2)c1	none (no result: esBAF inh)
COC(=O)c1ccc(N/N=C/c2cc([N+](=O)[O-])cc(OC)c2O)cc1	none
NC(=O)c1sc2nc3c(cc2c1N)CCCCCC3	esBAF inh 46
O=C(Cc1ccccc1)Nc1ccc2c(c1)C(=O)N(CC1CCCO1)C2=O (stereo not drawn)	Vif imaging 50 (no result: Wnt act, esBAF inh)
COc1cc(OC)nc(Oc2ccccc2C(=O)Oc2cccc(C)c2)n1	Vif imaging 73.9 (no result: Wnt act)
O=C(c1ccco1)N1CCC(c2ccccc2)C1 (stereo not drawn)	MITF act inconclusive, esBAF inh 54 (no result: Wnt act)
O=C(c1ccco1)N1CCN(c2ccc(Cl)cc2)CC1	MITF act 93, esBAF inh 48
CCOC(=O)COn1c(-c2cccc(Cl)c2)nc2ccc([N+](=O)[O-])cc21	MITF act 86.8 (no result: Wnt act, esBAF inh, Vif imaging)
O=[N+]([O-])c1cccc(N/N=C/c2cccc(O)c2O)c1	Vif imaging 63.8 (no result: esBAF inh)
C[C@@H]1CN([C@@H](C)CO)C(=O)CCCn2cc(nn2)CO[C@@H]1CN(C)C(=O)c1ccc2ccn(C)c2c1	none (no result: PvdQ acylase, MITF act, Wnt act, Glyco luc inh, Vif imaging)
O=C(Nc1ccc2c(c1)OCO2)c1ccccn1	Wnt act 46
Cc1ccnc(NC(=O)C2CC(=O)N(Cc3ccccc3)C2)c1 (stereo not drawn)	MITF act 90, Wnt act inconclusive
O=C(Nc1ccc(Cl)c(Cl)c1)N[C@@H]1CC[C@H](CCn2cc(C3CC3)nn2)O[C@@H]1CO	none (no result: PvdQ acylase, MITF act, Wnt act, Glyco luc inh, Vif imaging)
c1ccc2cc(-c3csnn3)ccc2c1	PvdQ acylase 35 (no result: MITF act)
O=C(N/N=C/c1cccc(O)c1)c1ccc(COc2ccc3c(c2)CCC3)o1	esBAF inh 52 (no result: Wnt act)
Nc1c(C(=O)c2ccc(Br)cc2)oc2ccccc12	none (no result: esBAF inh)
COc1cccc(-c2ccc3c(c2)[C@H]2[C@H](CCN2C(=O)c2ccccn2)[C@H](CO)N3)c1	esBAF inh 45 (no result: PvdQ acylase, MITF act, Wnt act, Glyco luc inh, Vif imaging)
CCN(CC)C(=O)c1cc2c(=O)c3cc(Cl)ccc3oc2nc1C	esBAF inh 45.2
COc1cc(CC(=O)OCC(=O)c2c[nH]c3ccccc23)cc(OC)c1OC	none
O=C(Nc1cccc(Cl)c1)OCCOc1ccccc1	esBAF inh 60.6
C[C@@H]1CCCCO[C@@H](CN(C)C(=O)Cc2ccccc2)[C@@H](C)CN([C@H](C)CO)C(=O)c2cc(NC(=O)Cc3ccccc3)ccc2O1	none (no result: PvdQ acylase, MITF act, Wnt act, Glyco luc inh, Vif imaging)
CCOC(=O)c1cc2c(=O)c3cc(C)ccc3oc2nc1C	none (no result: Wnt act, esBAF inh)
CC(=O)c1ccc(OCc2cc(=O)n3ccsc3n2)cc1	none (no result: esBAF inh)
Cn1nnnc1Sc1ncnc2scc(-c3ccc(F)cc3)c12	Vif imaging 52 (no result: Wnt act)
CO[C@H]1CN(C)C(=O)c2cc(NC(=O)C3CCC3)ccc2OC[C@H](C)N(Cc2cccnc2)C[C@H]1C	none (no result: PvdQ acylase, MITF act, Wnt act, Glyco luc inh, Vif imaging)
C[C@H](CO)N1C[C@H](C)[C@H](CN(C)C(=O)Nc2cccc3ccccc23)Oc2ccc(NC(=O)Cn3cnnn3)cc2C1=O	none (no result: PvdQ acylase, MITF act, Wnt act, Glyco luc inh, Vif imaging)
O=[N+]([O-])c1ccc(C=NN2CCCCCC2)cc1	Wnt act 60, esBAF inh 69
CCc1ccc(CNc2ccc3c(c2)ncn3C(C)(C)C)cc1	esBAF inh 51
CC(C)NC(=O)N(C)C[C@@H]1Oc2c(NS(=O)(=O)c3cn(C)cn3)cccc2C(=O)N([C@H](C)CO)C[C@@H]1C	none (no result: PvdQ acylase, MITF act, Wnt act, Glyco luc inh, Vif imaging)
Cc1ccc(S(=O)(=O)N2CCCC(C(=O)Nc3ccc(NC(=O)c4ccccn4)cc3)C2)cc1 (stereo not drawn)	Wnt act 60
C[C@@H]1CN([C@@H](C)CO)C(=O)c2cc(C3=CCCC3)cnc2O[C@@H]1CN(C)C(=O)C1CCOCC1	none (no result: PvdQ acylase, MITF act, Wnt act, Glyco luc inh, Vif imaging)
O=C(N/N=C/c1sc(=O)n(-c2ccccc2)c1Cl)c1ccccc1	Wnt act 75 (no result: esBAF inh)
CC(C)NC(=O)c1cc(-c2ccc3c(c2)OCO3)on1	Wnt act 43 (no result: MITF act)
Cc1ccoc1C(=O)Nc1cccc2ccccc12	esBAF inh 42.1
Cc1cccc(N=Nc2c(N)n[nH]c2N)c1	none (no result: MITF act)
C[C@H]1CN([C@@H](C)CO)C(=O)c2cc(NC(=O)Nc3cccc4ccccc34)ccc2O[C@@H]1CN(C)Cc1ccc(C(=O)O)cc1	none (no result: PvdQ acylase, MITF act, Wnt act, Glyco luc inh, Vif imaging)
CN(C)CC(=O)Nc1ccc2c(c1)[C@@H]1C[C@H](CC(=O)N3CCOCC3)O[C@H](CO)[C@@H]1O2	none (no result: PvdQ acylase, MITF act, Wnt act, Glyco luc inh, Vif imaging)
O=C(Cc1ccccc1)N1C[C@H]2[C@@H](c3ccccc31)[C@@H](CO)N2C(=O)c1cccc(F)c1	none (no result: PvdQ acylase, MITF act, Wnt act, Glyco luc inh, Vif imaging)
CCCN1C[C@H](C)[C@@H](OC)CN(C)C(=O)c2cc(NC(=O)Nc3c(C)noc3C)ccc2OC[C@H]1C	none (no result: PvdQ acylase, MITF act, Wnt act, Glyco luc inh, Vif imaging)
CCC(=O)NC1=C(Nc2ccc(N)cc2)C(=O)c2ccccc2C1=O	Wnt act 34
Cc1ccc2nc(-c3cccc(Br)c3)c(Cc3cccc(Cl)c3)n2c1	Wnt act 36, esBAF inh inconclusive (no result: PvdQ acylase, MITF act, Vif imaging)
NC(=O)C1CCCN(C(=O)c2ccc(-c3cccc(Cl)c3Cl)o2)C1 (stereo not drawn)	Wnt act 38, esBAF inh 75
